Measurements from PubChem BioAssay (NCI).
About 79,000 compounds went through this panel and 15% of them were active in at least one assay; those are over-represented in the sample as a whole. No stated cut-off is given here; in the data, active means growth inhibition above about 70%; inactive means the rest.

Assays:
[1] = NCI Yeast Anticancer Drug Screen. Data for the rad50 strain (AID 155);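 further: 0% = growth of vehicle-only cultures of the same strain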; details: S. cerevisiae rad50 strain growth inhibition; at 50.0 µM; hits give high values
Outline: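 Genetically altered yeast (DNA repair pathway); compound treatment; growth inhibition vs vehicle ctrl.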

[2] = NCI Yeast Anticancer Drug Screen. Data for the mec2-1 strain (AID 157); details: S. cerevisiae mec2-1 strain, at 50.0 µM, hits give high values
Outline: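 Strain: mec2-1 (DNA repair/cell cycle alteration). Compound exposure, then growth measured; inhibition expressed relative to vehicle.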

[3] = NCI Yeast Anticancer Drug Screen. Data for the sgs1 mgt1 strain (AID 161);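 further: 0% = growth of cultures given vehicle only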; details: S. cerevisiae sgs1 mgt1 strain, at 50.0 µM, hits give high values
Outline: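 Test agents were incubated with a DNA-repair-mutant yeast strain. Growth was then read and compared against vehicle-treated controls.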

[4] = NCI Yeast Anticancer Drug Screen. Data for the cln2 rad14 strain (AID 165);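 further: 0% = growth equal to vehicle treated cultures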; details: S. cerevisiae cln2 rad14 strain, at 50.0 µM, hits give high values
Outline: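 Compounds are applied to the cln2 rad14 yeast strain, and growth is then compared with that of vehicle-treated cultures to give inhibition.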

[5] = NCI Yeast Anticancer Drug Screen. Data for the bub3 strain (AID 167); details: S. cerevisiae bub3 mutant strain, at 50.0 µM, hits give high values
Outline: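 Yeast carrying a defined mutation is treated with each compound, and growth is compared with that of vehicle-exposed cells to give inhibition.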

[6] = NCI Yeast Anticancer Drug Screen. Data for the mlh1 rad18 strain (AID 175); details: S. cerevisiae mlh1 rad18 strain growth inhibition; at 50.0 µM; hits give high values
Outline: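 Read-out is yeast growth inhibition, calculated against vehicle-only controls. The compound was applied to a strain engineered with DNA damage repair alterations.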

Measured: growth inhibition

CC1(C)C/C(=C\c2cccc(Cl)c2)C(=O)c2ccccc21
inactive: [1] 11.8% | [2] 16.6% | [3] -0.75% | [4] -12.8% | [5] -5.65% | [6] 7.4%

COc1cccc(/C=C/S(=O)(=O)Cc2ccccc2)c1OC
inactive: [1] 9.7% | [2] 4.85% | [3] 4.85% | [4] 23.4% | [5] 7.4% | [6] 26.1%

ClCCOCOc1ccc2ccccc2c1
inactive: [1] 29.6% | [2] 23.9% | [3] 43.6% | [4] 16.7% | [5] 26.6% | [6] 26.9%

O=C(N/N=C/c1cc(Br)cc(Br)c1O)c1ccccc1
inactive: [1] 3.85% | [2] -1.4% | [3] 11.3% | [4] 3.85% | [5] -2.05% | [6] 28.4%

CCCC1CN2CCc3cc(OC)c(OC)cc3C2CC1=O (stereo not given)
inactive: [1] 4.6% | [2] 23.6% | [3] 41.1% | [4] 12.4% | [5] 41.1% | [6] 39.8%

COC(=O)Nc1nc2ccc(SC)cc2c(=O)[nH]1
inactive: [1] -9.55% | [2] -5.55% | [3] 3.2% | [4] 6.45% | [5] -17.8% | [6] -29.6%

COC1/C=C/OC2(C)Oc3c(C)c(O)c4c(O)c(c(C=NNC(=O)c5ccc(N)cc5)c(O)c4c3C2=O)NC(=O)/C(C)=C/C=C/C(C)C(O)C(C)C(O)C(C)C(OC(C)=O)C1C (stereo not given)
inactive: [1] -3.55% | [2] 13.5% | [3] -3.25% | [4] -17.6% | [5] -5.3% | [6] 29.4%

CC(=O)OCC#Cc1ccccc1
inactive: [1] -10.9% | [2] -14.1% | [3] -0.2% | [4] -17.6% | [5] 19.4% | [6] -1.2%

CCCCCCCCCCCCSc1nc2c([nH]1)c(=O)n(C)c(=S)n2C
inactive: [1] -24.1% | [2] 0.75% | [3] -31.9% | [4] 16.4% | [5] -1.05% | [6] -15.2%

Cc1sc2nc3n(c(=O)c2c1C)N=CN(c1ccc(F)cc1)C3
inactive: [1] 0.85% | [2] -0.45% | [3] 8.85% | [4] -17.1% | [5] -7.5% | [6] -32.6%

CC(N)CCN (stereo not given)
inactive: [1] 3.7% | [2] 11.2% | [3] -5.55% | [4] 10.8% | [5] 12.1% | [6] 1.55%

OC1CSCCCSCC(O)CSCCCSC1 (stereo not given)
inactive: [1] 1.7% | [2] 10.9% | [3] 3.4% | [4] -2.5% | [5] 0.2% | [6] 8%

Cc1c(-c2nc3ccccc3[nH]2)c(=O)n(-c2ccccc2)n1C
inactive: [1] -70.2% | [2] -38.1% | [3] -24.1% | [4] 7.25% | [5] -10.4% | [6] -38.9%

O=C1CC2(CCc3ccccc32)C(=O)N1CN1CCN(CCO)CC1 (stereo not given)
inactive: [1] 12.6% | [2] -5.8% | [3] 3.9% | [4] 9% | [5] 7.15% | [6] 11.9%

O=S1Nc2ccccc2[C@H]2[C@@H]1[C@H]1O[C@@H]2c2ccccc21 (stereo not given in full)
inactive: [1] -3.6% | [2] -5.65% | [3] -23.6% | [4] -27.6% | [5] -6.6% | [6] -0.85%

COc1ccc(CC(C)=C(C#N)C#N)cc1OC
inactive: [1] -10.8% | [2] -2.45% | [3] -8.25% | [4] 11.8% | [5] -0.05% | [6] -17.3%

O=C1c2ccccc2CN(C(=Nc2ccccc2)Nc2ccccc2)c2ccccc21
inactive: [1] 15.1% | [2] 2.95% | [3] -0.55% | [4] -25.7% | [5] -0.7% | [6] 14.9%

CC1CCOC(c2ccccc2Cl)O1 (stereo not given)
inactive: [1] -25% | [2] 14.1% | [3] -4.55% | [4] -12.1% | [5] -9.3% | [6] 5%

O=[N+]([O-])c1ccc2[nH]c(-c3ccccc3)cc2c1
inactive: [1] 5.2% | [2] 10.8% | [3] -3.6% | [4] 7.3% | [5] -2.2% | [6] 18.9%

CC(C)CCCC(C)C1CCC2C3CC=C4CC(OC(=O)C(Cl)(Cl)Cl)CCC4(C)C3CCC12C (stereo not given)
inactive: [1] -7.65% | [2] -7.55% | [3] -0.7% | [4] -27.1% | [5] -28.1% | [6] -5.4%
